Shown are actives, neighbours in structure and some others; about 4.5% of the full set was active somewhere.
DAX1 inh-1 – DAX1 (NR0B1) inhibitors on StAR promoter, primary screen, cell-based, luminescence, SF-1 (NR5A1), full-length DAX-1; HEK293T StAR-luciferase reporter, SF-1/DAX-1 repression relief; inhibition, % at 6.8 µM; actives 1.1% (n = 370,000); AID 652010, 2013;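 active = inhibition above the mean over all tested compounds plus 3 SD, cut at about 3.6% in these data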;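 note: 0% = DAX-1 cells with DMSO and 100% = cells lacking DAX-1 with DMSO; higher inhibition means more luminescence from relief of DAX-1 repression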
FXN GAA850 act – FXN promoter activators, primary screen, cell-based, luciferase luminescence, HEK293 lucGAA850 | activation, % at 6 µM | HEK293 lucGAA850 FXN promoter luciferase reporter, 24 h; percent of 10 µM SAHA response | AID 540364, 2011 | actives 0.56% (n = 360,000);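 active = activation above the average of all compounds screened plus 3 SD, cutoff fixed separately per campaign, cut at about 7.5% in these data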;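 note: 0% = DMSO wells and 100% = 10 µM SAHA wells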
DAX1 inh-2 – DAX1 (NR0B1) inhibitors, primary screen, cell-based, HEK293, Gal4-DAX1, luciferase luminescence; Nuclear receptor subfamily 0 group B member 1 (Homo sapiens), P51843; HEK293 Gal4-DAX1 luciferase reporter; inhibition, % at 6.75 µM; actives 0.99% (n = 340,000); AID 504766, 2011;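 active = inhibition above the mean over all tested compounds plus 3 SD, cut at about 4.2% in these data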;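 note: 0% = DAX1-transfected cells with DMSO and 100% = empty-vector control cells with DMSO; inhibition shows as a rise in luminescence from relieved DAX1 repression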
Target sequence (P51843 207-470 limits assumed): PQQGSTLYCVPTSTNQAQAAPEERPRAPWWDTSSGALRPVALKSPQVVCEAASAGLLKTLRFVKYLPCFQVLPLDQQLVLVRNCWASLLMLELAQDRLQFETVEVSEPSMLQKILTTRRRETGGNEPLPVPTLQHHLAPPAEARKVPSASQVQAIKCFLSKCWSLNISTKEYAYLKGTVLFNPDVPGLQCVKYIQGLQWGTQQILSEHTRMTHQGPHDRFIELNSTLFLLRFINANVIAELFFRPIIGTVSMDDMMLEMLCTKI
ssDAF-12 act – S. stercoralis DAF-12 nuclear receptor activators, primary screen, cell-based, luminescence, HEK293, GRIP1 co-expression, lit1-tk-luc; Nuclear hormone receptor DAF-12 (Strongyloides stercoralis); HEK293 ssDAF-12/GRIP1 lit1-tk-luc reporter; % of 3 µM dafachronic acid response; activation, % at 6.8 µM; actives 1% (n = 370,000);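 active = activation above the mean over all tested compounds plus 3 SD, cut at about 0.9% in these data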;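 note: 0% = DMSO-only wells and 100% = 3 µM delta7-dafachronic acid wells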
hcDAF-12 act – H. contortus DAF-12 nuclear receptor activators, primary screen, cell-based, luminescence, HEK293, lit1-tk-luc reporter; actives 1.4% (n = 370,000); activation, % at 6.8 µM; HEK293 hcDAF-12 lit1-tk-luc reporter; 0% DMSO, 100% Δ7-dafachronic acid;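 active = activation above the mean of all tested compounds plus 3 SD, cut at about 5.5% in these data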;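 note: 100% = response to 3 µM Δ7-dafachronic acid high control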
hgDAF12 agonist – H. glycines DAF-12 receptor agonists, primary screen, cell-based, luminescence, HEK293, GAL4 fusion, UAS-luciferase; activation, % at 6.8 µM; HEK293 GAL4-hgDAF12 UAS-luciferase reporter, agonist luminescence; normalized to butyrate control; Nuclear hormone receptor DAF-12 (Heterodera glycines), GAL4 fusion; actives 1.8% (n = 370,000); AID 687014, 2013;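 active = activation above a cutoff set at the mean of all screened compounds plus 3 SD, cut at about 10% in these data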;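 note: 0% = DMSO wells and 100% = sodium butyrate wells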
LXRb hcDAF ctr – LXR agonists, Gal4 luciferase reporter, confirmation, counter-screen for hcDAF-12 agonist project, cell-based, luminescence, HEK293, H. contortus campaign; 3,400 tested, under 10 active; HEK293 Gal4-LXR tk-luc reporter, 24 h; normalized: DMSO 0%, positive control 100%; activation, % at 6.8 µM; shares compounds with hcDAF-12 act; AID 743027, 2013;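 active = mean percent activation of the reporter above a cutoff set as the average over tested compounds plus their standard deviation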
hcDAF12 ag – H. contortus DAF-12 receptor agonists, confirmation, cell-based, luminescence, HEK293, lit1-tk-luc, triplicate; shares compounds with hcDAF-12 act; HEK293 hcDAF-12 lit1-tk-luc reporter; % of Δ7-dafachronic acid response; activation, % at 6.8 µM; actives 61% (n = 3,400);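 active = mean activation across triplicate tests above the threshold derived from the earlier primary screen, cut at about 5.5% in these data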;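 note: 0% = DMSO only wells and 100% = 3 µM Δ7-dafachronic acid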
hgDAF12 conf – H. glycines DAF-12 receptor agonists, confirmation, cell-based, luminescence, HEK293, GAL4-LBD fusion | actives 80% (n = 3,300) | shares compounds with hgDAF12 agonist | activation, % at 6.8 µM | HEK293 GAL4-hgDAF12 luciferase reporter, agonist mode; percent of butyrate response;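 active = mean activation over triplicate wells above the hit cutoff derived from the earlier primary screen, cut at about 11% in these data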;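 note: 0% = DMSO low control and 100% = 2 mM sodium butyrate high control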
LXR ag 2 – LXR agonists, Gal4 luciferase reporter, confirmation, counter-screen for hgDAF-12 agonist project, cell-based, luminescence, HEK293, H. glycines campaign; shares compounds with hgDAF12 agonist; 24 h; activation, % at 6.8 µM; 3,300 tested, under 10 active;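 active = mean activation of the triplicate above a set limit carried over from the primary screen, none filed active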
* marks the source's active call; other numbers are inactive results.

For O=C(Nc1ccc2[nH]c(=S)sc2c1)Nc1ccccc1F the results were DAX1 inh-1 1.7, FXN GAA850 act 2.5, DAX1 inh-2 0.8, ssDAF-12 act 1.7*, hcDAF-12 act 7.4*, hgDAF12 agonist 14.7*, LXRb hcDAF ctr 1.8, hcDAF12 ag 8.0*, hgDAF12 conf 20.0* and LXR ag 2 1.0.
Screening Nc1[nH]c(C(=O)c2ccccc2)c(-c2ccc(Br)cc2)c1C(=O)NCCCN1CCOCC1 returned ssDAF-12 act -1.0, hcDAF-12 act -0.8 and hgDAF12 agonist -3.0.
O=C(O)CSc1nnc(NC(=O)c2ccc3c(c2)OCO3)s1 was read as DAX1 inh-1 0.1, FXN GAA850 act -2.6, DAX1 inh-2 -1.7, ssDAF-12 act -1.8, hcDAF-12 act -0.4 and hgDAF12 agonist -0.6.
`CCC(=O)Nc1ccc2oc(-c3cccc(C)c3)nc2c1` gave DAX1 inh-1 4.2*, FXN GAA850 act 1.2, DAX1 inh-2 -2.7, ssDAF-12 act 0.5, hcDAF-12 act 6.9*, hgDAF12 agonist 14.8*, LXRb hcDAF ctr 1.9, hcDAF12 ag 7.9*, hgDAF12 conf 16.3* and LXR ag 2 0.9.
Screening CCC(C)c1ccc(OCc2ccc(C(=O)O)o2)cc1 (stereo not given) returned DAX1 inh-1 3.2, FXN GAA850 act 3.9, DAX1 inh-2 -3.7, ssDAF-12 act 0.8, hcDAF-12 act 10.3*, hgDAF12 agonist 15.3*, LXRb hcDAF ctr 1.4, hcDAF12 ag 8.7*, hgDAF12 conf 22.1* and LXR ag 2 1.0.
Screening COc1ccc(C2C(C(=O)N3CCN(c4ccccc4Cl)CC3)CC(=O)N2c2ccc(OC)cc2)cc1 (stereo not given) returned DAX1 inh-1 -0.9, ssDAF-12 act -1.9, hcDAF-12 act -3.0 and hgDAF12 agonist -1.4.
Cc1ccc(NC(=O)COC(=O)CNC(=O)c2ccco2)cc1 was read as DAX1 inh-1 -0.1, FXN GAA850 act 0.6, DAX1 inh-2 0.5, ssDAF-12 act -0.9, hcDAF-12 act -0.4 and hgDAF12 agonist -2.7.
Screening O=C(N/N=C/c1c[nH]c2ccccc12)c1cc(-c2ccc(-c3ccccc3)cc2)n[nH]1 returned DAX1 inh-1 1.4, FXN GAA850 act -1.1, DAX1 inh-2 0.8, ssDAF-12 act 0.9, hcDAF-12 act 7.8*, hgDAF12 agonist 14.5*, LXRb hcDAF ctr 0.2, hcDAF12 ag 4.4, hgDAF12 conf 0.5 and LXR ag 2 0.1.
`Nc1nn(-c2ccccc2)c(N)c1N=Nc1ccccc1` gave DAX1 inh-1 1.3, FXN GAA850 act -2.3, DAX1 inh-2 -1.0, ssDAF-12 act 0.6, hcDAF-12 act 9.0*, hgDAF12 agonist 21.5*, LXRb hcDAF ctr 1.3, hcDAF12 ag 4.0, hgDAF12 conf 29.2* and LXR ag 2 0.9.
`CCOC(=O)c1c(N)sc(C(=O)Nc2ccccc2)c1C` gave DAX1 inh-1 3.3, FXN GAA850 act 3.9, DAX1 inh-2 -1.2, ssDAF-12 act 0.4, hcDAF-12 act 10.2*, hgDAF12 agonist 28.1*, LXRb hcDAF ctr 1.6, hcDAF12 ag 8.9*, hgDAF12 conf 21.6* and LXR ag 2 1.2.
Screening C=C1CCN([C@H](C(=O)OCc2cccc(C)c2)C(C)C)S(=O)(=O)c2ccccc21 returned DAX1 inh-1 -1.1, FXN GAA850 act 6.7, DAX1 inh-2 0.8, ssDAF-12 act -1.4, hcDAF-12 act -1.7 and hgDAF12 agonist -2.6.
Screening O=C1C(O)=C(O)C(=O)c2ccccc21 returned DAX1 inh-1 -0.4, FXN GAA850 act -1.8, DAX1 inh-2 0.2, ssDAF-12 act 0.5, hcDAF-12 act 4.2 and hgDAF12 agonist 0.4.
For NC(=O)c1ccccc1NC(=O)c1ccc2ccccc2c1 the results were DAX1 inh-1 2.7, FXN GAA850 act 5.8, DAX1 inh-2 0.0, ssDAF-12 act 3.1*, hcDAF-12 act 11.3*, hgDAF12 agonist 22.6*, LXRb hcDAF ctr 1.9, hcDAF12 ag 9.2*, hgDAF12 conf 22.5* and LXR ag 2 1.0.
For NC(=O)N/N=C/c1sc(=O)n(-c2ccccc2)c1Cl the results were DAX1 inh-1 -0.8, FXN GAA850 act 1.9, DAX1 inh-2 0.6, ssDAF-12 act -0.1, hcDAF-12 act 2.1 and hgDAF12 agonist -0.1.
Screening Fc1ccccc1Nc1nc2ccccc2o1 returned DAX1 inh-1 3.1, FXN GAA850 act 2.4, DAX1 inh-2 1.7, ssDAF-12 act 0.8, hcDAF-12 act 8.2*, hgDAF12 agonist 16.2*, LXRb hcDAF ctr 1.8, hcDAF12 ag 9.0*, hgDAF12 conf 19.1* and LXR ag 2 0.8.
For Cc1ccc(NC(=O)C(NC2CCCc3ccccc32)c2ccccc2)cc1Cl (stereo not given) the results were DAX1 inh-1 -0.1, FXN GAA850 act 3.4, DAX1 inh-2 1.1, ssDAF-12 act -1.1, hcDAF-12 act -1.2 and hgDAF12 agonist -1.9.

Screening data (PubChem BioAssay)
